From PubChem BioAssay (EPA / NIEHS)
Active and inactive are the calls of the source. How the source made its calls: active means hit-call score of the fitted dose curve at least 0.9, where 1 is the maximum; inactive means score below 0.9.

experiment: IUF_NPC1a_proliferation_area_72hr: Leibniz Research Institute for Environmental Medicine (IUF) 72-hour Neural Progenitor Cell Proliferation Area Assay (NPC1a) (AID 2284208)
Description: IUF_NPC1 is a cell-based, multiplexed assay that uses hNPC, a human primary neural progenitor cells, with measurements taken at 72 hours after chemical dosing in a 96-well plate. Human neural progenitor cells (hNPC) are generated from human fetal brain cortex at gestational week (GW) 16-19. Grown in suspension culture and under proliferative conditions (proliferation media and growth factors), these cells represent neural progenitor cell proliferation. In the NPC1 assay, hNPC's are exposed to the test compound for 72h. Cell proliferation is assessed as an increase in sphere area using automated phase contrast imaging and as incorporation of Bromodeoxyuridine (BrdU) during DNA synthesis using a luminescence-based cell proliferation ELISA. In parallel, the cell viability is assessed using an alamar blue viability assay and the cytotoxicity using a lactate dehydrogenase dependent membrane integrity assay.IUF_NPC1a_proliferation_area_72hr is one of 4 assay components measured from the IUF_NPC1 assay. It is designed to measure cell proliferation as assessed by an increase in sphere area over 72 h using automated phase contrast imaging.Data from the IUF_NPC1a_proliferation_area component was analyzed at the endpoint IUF_NPC1a_proliferation_area in the positive analysis fitting direction relative to DMSO as the negative control and baseline of activity. Using a type of growth reporter, gain or loss-of-signal activity can be used to understand cell proliferation effects.
After the cell expansion period, the cells are cultured for up to four weeks in which they are passaged every week. Between one to three days after passaging, depending on the size chosen for passaging, spheres at a size of 0.3 mm are used in the assay. For the assessment of neural progenitor cell proliferation, the spheres are plated in poly-Hema coated 96-well U-bottom plates filled with proliferation medium containing growth factors (EGF and FGF). One 0.25 - 0.35 mm big sphere is plated in the middle of each well. Within 3 days NPCs proliferate and grow in size. Cultivation during the test method is performed at 37C and 5% CO2 at a pH of 7.2-7.6. As a positive control, spheres are cultivated in the absence of growth factors (EGF and FGF), which dramatically reduces proliferation. Exposure starts on the plating day (day 0) and is continued over three days, without chemical renewal, until the experiment is terminated. The assay is terminated by the assessment of cell viability, cytotoxicity, and proliferation by BrdU. All endpoints are generated from the same experimental run and from each well/sphere in the 96-well plate.

Q: Which outcome does the source give for `C=CC1(C)OC(=O)N(c2cc(Cl)cc(Cl)c2)C1=O` (centres undefined) here?
A: Its outcome is “inactive”.

Q: With `COC(=O)N(OC)c1ccccc1COc1ccn(-c2ccc(Cl)cc2)n1` as the compound, how does the AC50 read?
A: The AC50 was 1.44 µM (active).

Q: For `COP(N)(=O)SC` (centres undefined), which outcome is on record?
A: Its outcome is “inactive”.

Q: Which AC50 does the source give for `CN(C)C(=S)SSC(=S)N(C)C` here?
A: The AC50 was 67.2 µM (active).

Q: Which outcome does the source give for `CCCCOC(=O)c1ccccc1C(=O)OCCCC` here?
A: Its outcome is “inactive”.

Q: With `COP(=S)(OC)Oc1nc(Cl)c(Cl)cc1Cl` as the compound, how does the outcome read?
A: The outcome was “inactive”.

Q: For `CCOc1cc(Oc2ccc(C(F)(F)F)cc2Cl)ccc1[N+](=O)[O-]`, which outcome is on record?
A: Its outcome is “inactive”.

Q: With `CCCCC(CC)COC(=O)c1ccccc1C(=O)OCC(CC)CCCC` (centres undefined) as the compound, how does the outcome read?
A: Its outcome is “inactive”.

Q: Which AC50 does the source give for `CC(C)(C)c1ccc(CSc2cnn(C(C)(C)C)c(=O)c2Cl)cc1` here?
A: Its AC50 is 0.0126 µM (active).

Q: Which AC50 does the source give for `Cc1ccc(-c2c(Cl)nc(C#N)n2S(=O)(=O)N(C)C)cc1` here?
A: Its AC50 is 74.1 µM (active).

Q: With `N#Cc1nn(-c2c(Cl)cc(C(F)(F)F)cc2Cl)c(N)c1S(=O)C(F)(F)F` (centres undefined) as the compound, how does the outcome read?
A: Its outcome is “inactive”.

Q: For `CCOC(=O)CC(SP(=S)(OC)OC)C(=O)OCC` (centres undefined), which outcome is on record?
A: The outcome was “inactive”.

Q: Which outcome does the source give for `CNC(=O)ON=CC(C)(C)SC` here?
A: The outcome was “inactive”.

Q: Which AC50 does the source give for `CO/C=C(/C(=O)OC)c1ccccc1Oc1cc(Oc2ccccc2C#N)ncn1` here?
A: The AC50 was 60.2 µM (active).
